In the library only some 3.7% were active in any assay of this set; here they are far more common.
VDR inhibitor – Inhibitors of the vitamin D receptor (VDR): qHTS; AID 504847, 2011; VDR-SRC2-3 peptide fluorescence polarization, 2 h; Vitamin D3 receptor (Homo sapiens), P11473; Potency, µM, inactives show max response, negative = inhibition, actives largely listed as inhibitors; 0.93% of 400,000 active; note: potency is the fitted concentration of half-maximal effect; % is set by controls: 0 for no effect and ±100 for the full control effect
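Compounds are added to VDR with labelled SRC2-3 coactivator peptide and held 2 h at room temperature. Inhibition of the VDR–peptide interaction is then read as a change in fluorescence polarization.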
TCR act – Activators of T cell receptors: qHTS campaign. primary human leukocytes, anti-CD3, IL-2 HTRF, 48 h. Potency, µM (titrated, usually from 9.22 µM), for the others: top-dose activation of IL-2 secretion, hits mostly activators. 330,000 tested, under 10 active. AID 504894, 2011; note: % of control where 0% means no effect
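Primary human leukocytes were stimulated with a-CD3 beads plus compounds for 48 hr without co-stimulation; secreted IL-2 was quantified by HTRF using a-IL-2-K (europium cryptate) and a-IL-2-d2, excited at 320nm with acceptor emission read at 665nm.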
WRN helicase inh – qHTS for Inhibitors of WRN Helicase. Potency, µM (doses to about 114 µM), without a hit: at the highest dose activity change, negative = inhibition, usual class: inhibitors. 0.46% of 360,000 active. WRN helicase unwinding, fluorescent forked duplex, kinetic; note: potency is the fitted concentration of half-maximal effect; % is set by controls: 0 for no effect and ±100 for the full control effect; nearly all actives have a fitted effect of over 55% in size
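Kinetic red-fluorescence monitoring (525/598 nm) tracks WRN helicase activity after 100 nM fluorophore-quencher forked duplex and 2 mM ATP are added to 20 nM enzyme pretreated 15 min at room temperature with compound.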
FEN1 inh – qHTS Assay for the Inhibitors of Human Flap endonuclease 1 (FEN1); P39748; Recombinant FEN1 flap cleavage, fluorescence, 15 min; Potency, µM (top dose mostly 114 µM), inactives show top-dose activity change, negative = inhibition, most hits filed as inhibitors; 0.35% of 390,000 active; note: potency is the fitted concentration of half-maximal effect; % is set by controls: 0 for no effect and ±100 for the full control effect; nearly all actives have a fitted effect of over 65% in size
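Reaction started by adding substrate (50 nM final) to 10 nM enzyme after 15 min room-temperature compound preincubation. Reads at 0 and 15 min, with data normalized and fitted to a four-parameter Hill equation.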
PLK1 PBD inh – qHTS for Inhibitors of PLK1-PDB (polo-like kinase 1 - polo-box domain): Primary Screen. Serine/threonine-protein kinase PLK1 (Homo sapiens), P53350. Plk1 PBD binding of FITC phosphopeptide, fluorescence polarization. Potency, µM, for inactives: max response, negative = inhibition, actives largely listed as inhibitors. 2.8% of 360,000 active. AID 720504, 2013; note: potency is the fitted concentration of half-maximal effect; series mostly up to about 57 µM; % is set by controls: 0 for no effect and ±100 for the full control effect; nearly all actives have a fitted effect of over 65% in size
PI5P4K alpha inh – qHTS for Inhibitors of phosphatidylinositol 5-phosphate 4-kinase (PI5P4K); Phosphatidylinositol 5-phosphate 4-kinase type-2 alpha (Homo sapiens), P48426; PI5P4Kalpha enzyme, ADP-Glo luminescence, 60 min; active compounds read low; max response, %; 1.2% of 330,000 active; active = max response of -50% or lower; inconclusive = between -30% and -50%; inactive = -30% or higher; note: value at the top dose of about 77 µM; % is set by controls: 0 for no effect and ±100 for the full control effect
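Quantitative HTS of the MLSMR library against PI5P4Kalpha with substrate. ATP added last at 5 microM final; room temperature, 60 minutes. Remaining ATP depleted, ADP converted and read as luminescence.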
Numbers without * were called inactive; ? = inconclusive; . = no result given; [ ] = dose if it differs, or a comment. Unless noted, calls come from the whole dose curve; as a rule, active = well fitted curve in the direction sought with a large enough effect; inconclusive = small, poorly fitted or top-dose-only effect, or another doubt; inactive = no such curve, though single readings can be large; an effect the other way counts as inactive or inconclusive.

SMILES | VDR inhibitor | TCR act | WRN helicase inh | FEN1 inh | PLK1 PBD inh | PI5P4K alpha inh
O=C(O)c1ccc2c(=O)n3c(nc2c1)/C(=C/c1ccc(C(F)(F)F)cc1)CC3 | -19% | -1% | -9% | ? | -11% | -16
O=C1C(Cl)=C(N2CCOCC2)C(=O)N1c1ccccc1Cl | 45µM* | -3% | -6% | -1% | -17% | .
CCOC(=O)c1c(C)[nH]c(C)c1S(=O)(=O)N1CCC(C(=O)NCc2ccccc2Cl)CC1 | 5% | . | . | 16% | . | .
Cc1ccc(S(=O)(=O)Nc2nc3ccccc3nc2Nc2cccc(S(=O)(=O)N3CCCC3)c2)cc1 | 13% | -2% | ? | 37% | 27µM* | 0
CCn1c(N)c(C(=O)Nc2ccccc2C(=O)OC)sc1=S | -5% | 5% | -20% | -2% | 12µM* | -13
c1csc(-c2nc(N3CCN(Cc4ccc5c(c4)OCCO5)CC3)c3ccccc3n2)c1 | 0% | . | . | -9% | . | .
Cc1ccc2nc(CCc3nc4ccc(C)cc4o3)oc2c1 | ? | . | 7% | 3% | 6µM* | -29
COc1ccc(CC(=O)Nc2cc(-c3cn4cccnc4n3)ccc2OC)cc1 | -11% | . | . | -4% | . | .
Cc1cccc(N2CCN(CCCNC(=O)c3sc4ncccc4c3-n3cccc3)CC2C)c1 (centres undefined) | 5% | . | . | 7% | . | .
COc1ccc(/C=C2\SC(=S)N(CCC(=O)N3CCOCC3)C2=O)cc1 | -9% | . | -1% | -7% | 3% | 20
O=[N+]([O-])c1ccc(C=NNC(=S)NN=Cc2ccc([N+](=O)[O-])cc2)cc1 | -15% | -2% | 56µM* | ? | -25% | ?
O=C(Nc1ccc(S(=O)(=O)Nc2nccs2)cc1)c1cc(-c2ccccc2Cl)nc2ccccc12 | -2% | 0% | ? | -17% | 30µM* | ?
COc1cc(C(=S)N2CCN(c3cccc(Cl)c3)CC2)ccc1O | 40µM* | 0% | -9% | -20% | 4.7µM* | ?
NNc1nc2ccccc2nc1C(F)(F)F | -28% | -19% | -11%[57.1 µM] | 1% | 19µM* | -4
COCCNC(=O)Cn1cc(C(=S)N2CCCCC2)c2ccccc21 | 4% | -2% | -5%[57.1 µM] | -1% | -16% | 4
Cc1ccccc1NC(=O)c1cc(-c2ccco2)nc2ccccc12 | -6% | -2% | ? | -23% | ? | ?
CC1=C(/C=C/C(C)=C/C=C/C(C)=C/C(=O)O)C(C)(C)CCC1O (centres undefined) | 71µM* | . | . | . | . | .
COc1ccc2[nH]cc(CC(=O)O)c2c1 | -13% | 5% | 0% | -8% | -16% | 2
CN(C)c1ccc(C=O)c(O)c1 | . | . | . | -12% | . | .
CN1CCN(c2cc(N3CCN(C(=O)c4ccco4)CC3)c3c4c(onc24)-c2ccccc2C3=O)CC1 | -21% | 9% | ? | ? | 27% | -17
Nc1ccc2c(c1)C/C(=C/c1ccco1)C2=O | -13% | -5%[46.1 µM] | -34% | -24% | ? | -74*
Oc1ccccc1C(=S)N1CCN(c2cccc(Cl)c2)CC1 | 89µM* | -50% | -8% | 1% | 12µM* | -16
COc1cc(/C=C2\C(=O)NN(c3ccc(C)cc3)C2=O)cc([N+](=O)[O-])c1O | ? | -2% | ? | -5% | ? | -54*
Cc1cccc(N=C2NC(=O)/C(=C/C=C/c3ccco3)S2)c1 | ? | 4%[46.1 µM] | ? | ? | ? | -67*
COc1ccc(-n2cc(-c3ccc4c(c3)OCO4)n(CC(=O)Nc3cccc(C)c3)c2=O)cc1 | 2% | . | . | -7% | . | .
SMILES | VDR inhibitor | TCR act | WRN helicase inh | FEN1 inh | PLK1 PBD inh | PI5P4K alpha inh
O=C(CN1C(=O)/C(=C/c2ccco2)SC1=S)Nc1ccc(O)c(C(=O)O)c1 | -6% | 4% | -1% | ? | ? | ?
O=c1[nH]c(/C=C\c2ccc(O)c(O)c2)nc(O)c1[N+](=O)[O-] | -9% | 2% | ? | ? | -6% | -80*
CCOC(=O)c1[nH]c(C)c(CCC(=O)Nc2cccc(SC)c2)c1C | 22% | . | . | -22% | . | .
CC(Sc1ccc2nnc(-c3ccc(F)cc3)n2n1)C(=O)O (centres undefined) | ? | -3% | 7% | -16% | 27µM* | ?
COc1ccc(OC(=O)c2nc(SCc3ccc(C)cc3)ncc2Cl)cc1 | 8% | . | . | -22% | . | .
CCOC(=O)N1CCc2c(sc3c2c(=O)n(CCc2ccccc2)c(=O)n3Cc2ccc(C)cc2C)C1 | -1% | . | . | 11% | . | .
Cc1oc(-c2ccc(F)cc2)cc1-c1nn2c(-c3ccoc3C)nnc2s1 | ? | -1% | ? | -11% | ? | -74*
C#CCOCCOCCOCCNc1nc(N2CCN(C(=O)CCCCCCCCCCNC(=O)[C@H](CCCCN)n3cc(C)nn3)CC2)nc(N2CCN(C(=O)CCCCCCCCCCNC(=O)[C@@H]([C@H](C)O)n3cc(C)nn3)CC2)n1 | 17% | -2% | -9% | ? | -7% | ?
CNC(=O)C1CC(=O)N(c2ccc(OCC(=O)Nc3ccc(F)cc3)cc2)C1 (centres undefined) | -6% | -2% | -15% | -14% | 27µM* | ?
Cc1ccc(Nc2nc3ccc(C)cc3nc2-n2nc(C)cc2C)c(C)c1 | 4% | . | . | 4% | . | .
CCOC(=O)Cc1c(C)nc2c(-c3ccc(Cl)cc3)cnn2c1C | -13% | -5% | -8% | -6% | 19µM* | 10
CCC(=O)Nc1ccc(C2=Nn3c(nnc3C(C)C)SC2)cc1 | -29% | -6% | 2% | -2% | 24µM* | -17
Cc1nc2sc3c(c2c(=O)[nH]1)CCC3 | 4% | -3% | 1% | 9% | -2% | .
COc1ccc(NC(=O)Cn2ccn(-c3ccc(C)c(C)c3)c(=O)c2=O)cc1Cl | 16% | . | . | 1% | . | .
O=C1C(c2ccccc2)=[N+]([O-])c2ccccc21 | 4µM* | -4% | 71µM* | ? | 0.17µM* | -6
Cc1nc(-c2ccccn2)nc(SCC(=O)c2ccccc2)c1Cl | -12% | 1% | 1% | -20% | ? | 2
